Reference: PubChem BioAssay (NCI)
Compounds without any hit were thinned out: in the full panel of roughly 83,000, 20% have a hit.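 Interpretation: 100, growth as untreated; towards 0, rising growth inhibition; 0, no net growth; 0 to -100, cell death. Compounds scoring below 10 were considered active.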 The source made the active and inactive calls.

System: A498 renal
Test: NCI-60 one-dose screen, 48 h (100 = growth as untreated, 0 = no growth, -100 = all killed)
Conditions: 10 µM unless noted

| Structure (SMILES) | growth |
| --- | --- |
| Cc1cccc(C)c1N1C(c2ccccc2)=NNC12C=CC(=O)c1c(O)cccc12 (stereo not given) | 109% (inactive) |
| C=CC(=O)Nc1cccc(Nc2nc(Nc3ccc(N4CCN(C(C)=O)CC4)cc3OC)ncc2C(F)(F)F)c1 | -47.1% (active) |
| COc1ccc(/C(C)=C(\c2ccc(Cl)cc2)c2ccc(OCCN3CCCCCC3)cc2)cc1 | 78.4% (inactive) |
| Cc1cc(C(=O)Nc2cc(Oc3ccc4nc(NC(=O)C5CC5)cn4n3)ccc2C)n(C)n1 | -39.2% (active) |
| CO[C@H](C(=O)N[C@@H](CCCCNC(=O)OCc1ccccc1)C(=O)OC(C)(C)C)[C@@H]1Cc2cc3cc(OC4CC(OC5CC(O)C(O)C(C)O5)C(O)C(C)O4)c(C)c(O)c3c(O)c2C(=O)[C@H]1OC1CC(OC2CC(OC3CC(C)(O)C(O)C(C)O3)C(O)C(C)O2)C(O)C(C)O1 (stereo not given in full) | -89.9% (active) |
| CCN(CCCOc1ccc2c(Nc3cc(CC(=O)Nc4cccc(F)c4)[nH]n3)ncnc2c1)CCOP(=O)(O)O | 98.4% (inactive) |
| CC/C=C\C[C@H]1C/C=C2/C(=O)C=C[C@@H]2C/C=C\CCCC(=O)O1 | -50.6% (active) |
| Cc1cn(-c2cc(NC(=O)c3ccc(C)c(Nc4nccc(-c5cnccn5)n4)c3)cc(C(F)(F)F)c2)cn1 | 106% (inactive) |
| COc1cc2ncnc3c2cc1OCCCCCN(C)Cc1ccc(Br)cc1N3 | 60.9% (inactive) |
| C[C@@]1(C(=O)Nc2ccc(F)nc2)CCCN1c1nc(Nc2cc(C3CC3)[nH]n2)c2cccn2n1 | -41.7% (active) |
| C[C@]12O[C@H](C[C@]1(O)CO)n1c3ccccc3c3c4c(c5c6ccccc6n2c5c31)CNC4=O | -96.1% (active) |
| CCN1CCN(CCCN(C[C@H]2Cc3ccccc3CN2)[C@H]2CCCc3cccnc32)CC1 | 86.6% (inactive) |
| COCc1c(-c2ccc(NC(=O)Nc3cc(C(F)(F)F)ccc3F)c(F)c2)c2c(N)ncnn2c1CN1CCOCC1 | -64.3% (active) |
| COc1cc2cc(NCc3ccc(F)cc3)nc(C)c2cc1OC | 27.4% (inactive) |
| CC(=O)C1=C(C)NC(SCc2nnc(-c3ccc(C)cc3)o2)=NC1c1ccc(F)cc1 (stereo not given) | 109% (inactive) |
| N#CC[C@H](C1CCCC1)n1cc(-c2ncnc3[nH]ccc23)cn1 | 64% (inactive) |

| Structure (SMILES) | growth |
| --- | --- |
| Cc1ccc(-[n+]2c3cc(N)c(C)cc3nc3cc(C)c(Nc4ccccc4)cc32)cc1 | -84.5% (active) |
| COc1cc2cc(NCc3ccc(Cl)cc3)nc(C)c2cc1OC | 26% (inactive) |
| CC(=O)c1cnc2ccc(-c3cc(Cl)c(O)c(Cl)c3)nc2c1NC1CCC(CN(C)C)CC1 (stereo not given) | -88% [2.5 µM] (active) |
| CCN(CC)c1cc2oc3cc(N)cc(=N)c-3nc2cc1C | 82% (inactive) |
| CO[C@H]1C[C@@H]2CC[C@@H](C)[C@@](O)(O2)C(=O)C(=O)N2CCCC[C@H]2C(=O)O[C@H]([C@H](C)C[C@@H]2CC[C@@H](O)[C@H](OC)C2)CC(=O)[C@H](C)/C=C(\C)[C@@H](O)[C@@H](OC)C(=O)[C@H](C)C[C@H](C)\C=C/C=C/C=C/1C | 13.8% (inactive) |
| COc1cccc(NC(=O)Nc2ccc(Nc3ncnc4sc5c(c34)CCN(C(=O)CCl)C5)cc2)c1 | 93.1% (inactive) |
| CCN(CC)CCNC(=O)c1c(C)[nH]c(/C=C2\C(=O)Nc3ccc(F)cc32)c1C | 47.4% (inactive) |
| CO[C@@H](C)Cn1c(=O)n(C)c2cnc3ccc(-c4cncc(C(C)(C)O)c4)cc3c21 | -55.5% (active) |
| Cc1c(N)ccc(-c2ccc(N)c(C)c2S(=O)(=O)O)c1S(=O)(=O)O | 100% (inactive) |
| CNC(=O)c1cc(Oc2ccc(NC(=O)Nc3ccc(Cl)c(C(F)(F)F)c3)c(F)c2)ccn1 | -61.7% (active) |
| COCCOc1cnc2ccn([C@H](C)c3nnc4c(F)cc(-c5cnn(C)c5)cn34)c(=O)c2c1 | 35.9% (inactive) |
| N#Cc1c(-c2ccc(Cl)cc2)csc1NC(=O)Nc1cccc(C(F)(F)F)c1 | 13.8% (inactive) |
| CC(=O)C1CC(C)CCC1C(C)C (stereo not given) | 92.4% (inactive) |
| O=C(COc1cccc(/C=C2\Cc3ccc(Cl)cc3C2=O)c1)Nc1nccs1 | 98.3% (inactive) |
| O=C(Cn1ccnc1)Nc1ccc(-c2nc3ccccc3s2)cc1 | 57.5% (inactive) |
| CN1CCC(CNc2ccc3ncc(-c4cccc(OC(F)(F)F)c4)n3n2)CC1 | -79.8% (active) |

System: CCRF-CEM leukemia
Test: as above
Conditions: 10 µM unless noted

| Structure (SMILES) | growth |
| --- | --- |
| C=CC(=O)N1CCC(Oc2cc3c(Nc4ccc(Cl)c(Cl)c4F)ncnc3cc2OC)CC1 | 20.9% (inactive) |
| FC(F)(F)c1ccc(CNc2ccc(Cc3c[nH]c4ncc(Cl)cc34)cn2)cn1 | 23.4% (inactive) |
| O=S1(=O)OC(c2cc(Cl)c(O)c(Br)c2)(c2cc(Cl)c(O)c(Br)c2)c2ccccc21 | 93.6% (inactive) |
| CC(C)(C)OC(=O)N1CCC(O)[C@@H](O[Si](c2ccccc2)(c2ccccc2)C(C)(C)C)[C@H]1/C=C/c1ccccc1 (stereo not given in full) | 46.4% (inactive) |
| Cc1cn(-c2cc(NC(=O)c3ccc(C)c(Nc4nccc(-c5cccnc5)n4)c3)cc(C(F)(F)F)c2)cn1 | 36.2% (inactive) |
| Cc1cnc(Nc2ccc(OCCN3CCCC3)cc2)nc1Nc1cccc(S(=O)(=O)NC(C)(C)C)c1 | 1.67% (active) |
| Cc1cccc(C)c1N1C(c2ccccc2)=NNC12C=CC(=O)c1c(O)cccc12 (stereo not given) | 95.9% (inactive) |
| C=CC(=O)Nc1cccc(Nc2nc(Nc3ccc(N4CCN(C(C)=O)CC4)cc3OC)ncc2C(F)(F)F)c1 | 19.2% (inactive) |
| COc1ccc(/C(C)=C(\c2ccc(Cl)cc2)c2ccc(OCCN3CCCCCC3)cc2)cc1 | 43.9% (inactive) |
| Cc1cc(C(=O)Nc2cc(Oc3ccc4nc(NC(=O)C5CC5)cn4n3)ccc2C)n(C)n1 | 29.9% (inactive) |
| CO[C@H](C(=O)N[C@@H](CCCCNC(=O)OCc1ccccc1)C(=O)OC(C)(C)C)[C@@H]1Cc2cc3cc(OC4CC(OC5CC(O)C(O)C(C)O5)C(O)C(C)O4)c(C)c(O)c3c(O)c2C(=O)[C@H]1OC1CC(OC2CC(OC3CC(C)(O)C(O)C(C)O3)C(O)C(C)O2)C(O)C(C)O1 (stereo not given in full) | 3.09% (active) |
| CCN(CCCOc1ccc2c(Nc3cc(CC(=O)Nc4cccc(F)c4)[nH]n3)ncnc2c1)CCOP(=O)(O)O | 51.4% (inactive) |
| CC/C=C\C[C@H]1C/C=C2/C(=O)C=C[C@@H]2C/C=C\CCCC(=O)O1 | -14.5% (active) |
| Cc1cn(-c2cc(NC(=O)c3ccc(C)c(Nc4nccc(-c5cnccn5)n4)c3)cc(C(F)(F)F)c2)cn1 | 60.5% (inactive) |
| COc1cc2ncnc3c2cc1OCCCCCN(C)Cc1ccc(Br)cc1N3 | 51.8% (inactive) |
| C[C@@]1(C(=O)Nc2ccc(F)nc2)CCCN1c1nc(Nc2cc(C3CC3)[nH]n2)c2cccn2n1 | 44% (inactive) |
| C[C@]12O[C@H](C[C@]1(O)CO)n1c3ccccc3c3c4c(c5c6ccccc6n2c5c31)CNC4=O | 0.654% (active) |
| CCN1CCN(CCCN(C[C@H]2Cc3ccccc3CN2)[C@H]2CCCc3cccnc32)CC1 | 79.6% (inactive) |
| COCc1c(-c2ccc(NC(=O)Nc3cc(C(F)(F)F)ccc3F)c(F)c2)c2c(N)ncnn2c1CN1CCOCC1 | 5.76% (active) |

| Structure (SMILES) | growth |
| --- | --- |
| COc1cc2cc(NCc3ccc(F)cc3)nc(C)c2cc1OC | 41.9% (inactive) |
| CC(=O)C1=C(C)NC(SCc2nnc(-c3ccc(C)cc3)o2)=NC1c1ccc(F)cc1 (stereo not given) | 88.1% (inactive) |
| N#CC[C@H](C1CCCC1)n1cc(-c2ncnc3[nH]ccc23)cn1 | 58.5% (inactive) |
| Cc1ccc(-[n+]2c3cc(N)c(C)cc3nc3cc(C)c(Nc4ccccc4)cc32)cc1 | 1.93% (active) |
| COc1cc2cc(NCc3ccc(Cl)cc3)nc(C)c2cc1OC | 27.9% (inactive) |
| CC(=O)c1cnc2ccc(-c3cc(Cl)c(O)c(Cl)c3)nc2c1NC1CCC(CN(C)C)CC1 (stereo not given) | 1.45% [2.5 µM] (active) |
| CCN(CC)c1cc2oc3cc(N)cc(=N)c-3nc2cc1C | 15.3% (inactive) |
| CO[C@H]1C[C@@H]2CC[C@@H](C)[C@@](O)(O2)C(=O)C(=O)N2CCCC[C@H]2C(=O)O[C@H]([C@H](C)C[C@@H]2CC[C@@H](O)[C@H](OC)C2)CC(=O)[C@H](C)/C=C(\C)[C@@H](O)[C@@H](OC)C(=O)[C@H](C)C[C@H](C)\C=C/C=C/C=C/1C | 22.1% (inactive) |
| COc1cccc(NC(=O)Nc2ccc(Nc3ncnc4sc5c(c34)CCN(C(=O)CCl)C5)cc2)c1 | 88.4% (inactive) |
| CCN(CC)CCNC(=O)c1c(C)[nH]c(/C=C2\C(=O)Nc3ccc(F)cc32)c1C | 7.54% (active) |
| CO[C@@H](C)Cn1c(=O)n(C)c2cnc3ccc(-c4cncc(C(C)(C)O)c4)cc3c21 | 10.4% (inactive) |
| Cc1c(N)ccc(-c2ccc(N)c(C)c2S(=O)(=O)O)c1S(=O)(=O)O | 102% (inactive) |
| CNC(=O)c1cc(Oc2ccc(NC(=O)Nc3ccc(Cl)c(C(F)(F)F)c3)c(F)c2)ccn1 | 1.42% (active) |
| COCCOc1cnc2ccn([C@H](C)c3nnc4c(F)cc(-c5cnn(C)c5)cn34)c(=O)c2c1 | 70.6% (inactive) |
| N#Cc1c(-c2ccc(Cl)cc2)csc1NC(=O)Nc1cccc(C(F)(F)F)c1 | 14.1% (inactive) |
| CC(=O)C1CC(C)CCC1C(C)C (stereo not given) | 70.5% (inactive) |
| O=C(COc1cccc(/C=C2\Cc3ccc(Cl)cc3C2=O)c1)Nc1nccs1 | 77.1% (inactive) |
| O=C(Cn1ccnc1)Nc1ccc(-c2nc3ccccc3s2)cc1 | 69.1% (inactive) |
| CN1CCC(CNc2ccc3ncc(-c4cccc(OC(F)(F)F)c4)n3n2)CC1 | -5.49% (active) |
